Test results taken from PubChem BioAssay.
Calls of active or inactive are those of the source. Unless noted, how the calls were made is not given here.

Key:
[1] = anti-His antibody binders, primary screen, artefact control for SMM control protein annotation, biochemical, small-molecule microarray, 635 nm fluorescence (AID 1128); details: anti-His Alexa647 antibody binding, higher = more signal;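 further: score merges feature fluorescence with signal-to-noise for each printed compound spot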
[2] = tested on: Human papillomavirus type 1a E7 protein (residues 1-88); test: HPV1a E7 small-molecule binders, primary screen, biochemical, small-molecule microarray, residues 1-88, 635 nm (AID 1129); details: small-molecule microarray binding, fluorescence 635 nm; higher = more signal
[3] = target: Focal adhesion kinase 1 (Homo sapiens) (UniProt Q05397); test: small-molecule microarray binders of FAK, primary screen, biochemical, 635/667 nm fluorescence, BSA, DTT (AID 1130); details: PTK2 binding, 635 nm fluorescence, higher = more signal;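 further: composite of spot emission at 667 nm and signal to noise over triplicate slides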
Focal adhesion kinase 1 (Homo sapiens), sequence (Q05397 whole entry, looked up): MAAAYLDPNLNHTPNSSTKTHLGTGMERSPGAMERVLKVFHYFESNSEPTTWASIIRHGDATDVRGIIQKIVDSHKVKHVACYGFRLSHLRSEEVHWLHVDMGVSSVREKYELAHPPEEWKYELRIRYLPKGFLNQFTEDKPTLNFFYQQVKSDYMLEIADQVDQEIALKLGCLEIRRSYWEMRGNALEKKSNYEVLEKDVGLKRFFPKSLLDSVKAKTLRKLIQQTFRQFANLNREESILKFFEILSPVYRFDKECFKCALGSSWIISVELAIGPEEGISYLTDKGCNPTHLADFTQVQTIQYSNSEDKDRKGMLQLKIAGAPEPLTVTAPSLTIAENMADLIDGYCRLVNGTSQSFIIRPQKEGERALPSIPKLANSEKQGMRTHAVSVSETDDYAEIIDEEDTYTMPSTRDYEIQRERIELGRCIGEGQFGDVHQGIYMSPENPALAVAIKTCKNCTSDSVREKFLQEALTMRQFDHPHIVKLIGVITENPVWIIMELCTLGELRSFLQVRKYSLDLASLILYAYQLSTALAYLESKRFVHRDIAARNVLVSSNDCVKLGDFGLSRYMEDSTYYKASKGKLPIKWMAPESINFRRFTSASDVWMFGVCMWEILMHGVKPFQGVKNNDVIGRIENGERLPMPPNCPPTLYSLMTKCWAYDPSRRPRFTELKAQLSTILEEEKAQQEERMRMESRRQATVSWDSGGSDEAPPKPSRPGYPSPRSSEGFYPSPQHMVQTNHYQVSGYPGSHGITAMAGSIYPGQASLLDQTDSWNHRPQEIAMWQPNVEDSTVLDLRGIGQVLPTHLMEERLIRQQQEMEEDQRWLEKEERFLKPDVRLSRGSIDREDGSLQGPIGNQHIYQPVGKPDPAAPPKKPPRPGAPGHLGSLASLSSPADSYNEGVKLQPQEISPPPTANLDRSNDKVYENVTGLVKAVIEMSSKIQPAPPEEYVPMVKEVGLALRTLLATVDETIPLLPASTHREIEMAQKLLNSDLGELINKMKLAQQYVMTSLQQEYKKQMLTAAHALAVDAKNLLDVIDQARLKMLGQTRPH

[4] = tested on: Fibrinogen (Alexa647-labelled); test: fibrinogen binders on compound microarrays, profiling panel, artefact control for SMM control-protein annotation, biochemical, small-molecule microarray, 635/667 nm fluorescence (AID 1131); details: fibrinogen-A647 binding fluorescence, higher = more signal;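 further: z-score merges 667 nm fluorescence with per-spot signal-to-noise over triplicate slides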
[5] = target: Follistatin (Homo sapiens) (UniProt P19883); test: follistatin binders on small-molecule microarrays, primary screen, biochemical, small-molecule microarray, 635/667 nm fluorescence (AID 1132); details: FST binding, 635 nm fluorescence, higher = more signal
Follistatin (Homo sapiens), sequence (P19883 whole entry, looked up): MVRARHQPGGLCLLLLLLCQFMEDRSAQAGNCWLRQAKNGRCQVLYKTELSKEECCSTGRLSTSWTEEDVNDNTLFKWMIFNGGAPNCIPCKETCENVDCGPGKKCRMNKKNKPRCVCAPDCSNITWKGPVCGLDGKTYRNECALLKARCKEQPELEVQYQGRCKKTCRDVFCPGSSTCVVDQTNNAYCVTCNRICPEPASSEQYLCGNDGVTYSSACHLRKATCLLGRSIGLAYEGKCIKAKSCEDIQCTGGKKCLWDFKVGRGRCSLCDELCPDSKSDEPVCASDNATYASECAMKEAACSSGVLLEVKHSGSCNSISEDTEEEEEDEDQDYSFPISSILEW

[6] = target: Fibroblast growth factor 2 (Homo sapiens) (UniProt P09038); test: FGF2 binders on small-molecule microarrays, primary screen, biochemical, small-molecule microarray, 635/667 nm fluorescence (AID 1133); details: small-molecule microarray binding, FGF2, fluorescence 635/667; higher = more signal
Fibroblast growth factor 2 (Homo sapiens), sequence (P09038 whole entry, looked up): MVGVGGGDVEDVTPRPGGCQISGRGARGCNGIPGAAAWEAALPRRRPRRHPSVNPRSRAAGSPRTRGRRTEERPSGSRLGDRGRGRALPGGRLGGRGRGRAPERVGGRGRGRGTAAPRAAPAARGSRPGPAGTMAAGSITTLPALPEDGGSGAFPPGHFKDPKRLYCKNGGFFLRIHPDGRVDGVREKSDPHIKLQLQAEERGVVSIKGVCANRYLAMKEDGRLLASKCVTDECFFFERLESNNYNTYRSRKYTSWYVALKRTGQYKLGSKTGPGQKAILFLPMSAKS

[7] = mitochondrial membrane potential change in A549 cells, profiling panel, cell-based, JC-1 fluorescence, basal, 24 h, 100 nL (AID 1138); details: higher = more signal;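 further: A549 lung adenocarcinoma cells under basal conditions with no added stimulus; test concentration not given here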
Lefty1 = Lefty1 binders on small-molecule microarrays, primary screen, biochemical, small-molecule microarray, 635/667 nm fluorescence (AID 1139); details: small-molecule microarray binding, fluorescence 635/667; higher = more signal
[8] = tested on: wheat germ agglutinin (Triticum aestivum), Alexa647-labelled; test: wheat germ agglutinin binders on compound microarrays, profiling panel, artefact control for SMM control-protein annotation, biochemical, small-molecule microarray, 635/667 nm fluorescence (AID 1140); details: WGA-A647 binding, 635 nm fluorescence, higher = more signal;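 further: score merges 667 nm feature emission with signal to noise over triplicate slides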
[9] = target: Luciferin 4-monooxygenase (Photinus pyralis) (UniProt P08659); test: firefly luciferase enzyme inhibitors, primary screen, biochemical, luminescence, purified enzyme, 2006 set (AID 1141); details: SteadyGlo luminescence, 30 min, higher = more signal, called active from +8 up or from −8 down;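 further: cell-free assay with purified firefly luciferase at 100 ng per well in PBS; test concentration not given here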
Luciferin 4-monooxygenase (Photinus pyralis), sequence (P08659 whole entry, looked up): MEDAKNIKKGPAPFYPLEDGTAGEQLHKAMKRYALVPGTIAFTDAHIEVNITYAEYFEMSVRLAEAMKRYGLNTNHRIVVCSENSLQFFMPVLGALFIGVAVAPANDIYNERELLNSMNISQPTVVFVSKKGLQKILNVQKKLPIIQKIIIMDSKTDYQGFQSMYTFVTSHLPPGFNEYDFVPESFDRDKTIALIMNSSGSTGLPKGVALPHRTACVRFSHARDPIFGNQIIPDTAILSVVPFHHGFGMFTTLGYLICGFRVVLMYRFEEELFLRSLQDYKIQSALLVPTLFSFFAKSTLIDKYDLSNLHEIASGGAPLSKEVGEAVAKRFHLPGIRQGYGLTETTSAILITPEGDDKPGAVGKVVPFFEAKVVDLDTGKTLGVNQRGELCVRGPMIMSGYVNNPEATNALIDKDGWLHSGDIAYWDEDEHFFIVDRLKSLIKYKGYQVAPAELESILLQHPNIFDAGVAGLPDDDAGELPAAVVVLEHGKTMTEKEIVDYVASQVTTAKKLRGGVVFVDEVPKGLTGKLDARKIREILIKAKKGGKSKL

[10] = tested on: Wnt5a (protein binding on small-molecule microarray); test: Wnt5a binders on small-molecule microarray, primary screen, biophysical, 635/667 nm fluorescence (AID 1142); details: 635 nm fluorescence, higher = more signal;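 further: fluorescence read at 667 nm with signal to noise per printed feature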
[11] = cell viability in Huh7 cells, primary screen, cytotoxicity control for HCV replication inhibitor project, CellTiter-Glo luminescence, basal, 48 h (AID 1143); details: Huh7 HCV replicon, higher = more signal, called active from +8 up or from −8 down;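 further: Huh7 hepatoma cells carrying a hepatitis C replication reporter with no stimulus; test concentration not given here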
[12] = P. aeruginosa biofilm formation inhibitors, primary screen, PAO1 strain, BacTiter-Glo luminescence, LB-PBS (AID 1144); details: 12 h, higher = more signal
[13] = CREB reporter modulators without forskolin, primary screen, cell-based, PC12, CRE-LacZ reporter, unstimulated (AID 1145); details: no forskolin, luminescence, 4.5 h, higher = more signal, called active from +8 up or from −8 down
[14] = CREB reporter modulators under forskolin, primary screen, cell-based, PC12, CRE-LacZ reporter, forskolin-stimulated (AID 1146); details: luminescence, 4.5 h, higher = more signal, called active from +8 up or from −8 down;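 further: PC12 cells with 6xCRE LacZ reporter stimulated by forskolin 10 µM; beta-galactosidase reporter signal reflecting CREB driven transcription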
[15] = target: Streptavidin (Streptomyces avidinii) (UniProt P22629); test: streptavidin binders on small-molecule microarray, primary screen, artefact control for SMM compound annotation, biophysical, 635/667 nm fluorescence (AID 1147); details: streptavidin binding, higher = more signal;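 further: signal reflects streptavidin binding to arrayed compounds as a control protein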
Streptavidin (Streptomyces avidinii), sequence (P22629 whole entry, looked up): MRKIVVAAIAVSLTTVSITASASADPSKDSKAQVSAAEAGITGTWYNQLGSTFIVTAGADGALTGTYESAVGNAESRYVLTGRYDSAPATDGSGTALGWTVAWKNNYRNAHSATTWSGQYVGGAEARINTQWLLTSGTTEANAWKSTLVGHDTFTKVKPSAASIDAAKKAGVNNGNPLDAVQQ

[16] = small-molecule binders of probe aInhba, primary screen, biochemical, small-molecule microarray, 635/667 nm fluorescence (AID 1148); details: higher = more signal;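 further: score merges 667nm spot fluorescence with signal-to-noise for antibody binding to printed compounds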
Torsin-1A (Homo sapiens) [17] = target: Torsin-1A (Homo sapiens) (UniProt O14656); test: torsin A binders from cell lysate, primary screen, small-molecule microarray, wild-type, 635/667 nm (AID 1149); details: COS7 hTOR1A-WT lysate, 635 nm fluorescence, higher = more signal
Torsin-1A (Homo sapiens), sequence (O14656 whole entry, looked up): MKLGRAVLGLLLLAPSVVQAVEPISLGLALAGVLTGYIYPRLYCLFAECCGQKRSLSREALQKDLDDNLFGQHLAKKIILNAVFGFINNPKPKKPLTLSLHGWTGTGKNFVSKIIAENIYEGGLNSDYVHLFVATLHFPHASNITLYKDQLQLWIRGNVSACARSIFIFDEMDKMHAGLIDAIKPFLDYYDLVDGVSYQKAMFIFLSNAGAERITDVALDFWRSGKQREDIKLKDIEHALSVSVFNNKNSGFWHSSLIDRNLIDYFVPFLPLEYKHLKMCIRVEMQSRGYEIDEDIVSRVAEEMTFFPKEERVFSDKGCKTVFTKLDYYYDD

Torsin-1A (Homo sapiens) [18] = target: Torsin-1A (Homo sapiens) (UniProt O14656); test: small-molecule binders of mutant TOR1A in lysate, primary screen, cell lysate, small-molecule microarray, COS7 lysate, 635/667 nm fluorescence (AID 1150); details: COS7 hTOR1A mutant lysate, 635 nm fluorescence, higher = more signal;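 further: score pools 667 nm emission and signal to noise measuring lysate protein binding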
[19] = tested on: Sonic hedgehog protein (Shh); test: small-molecule binders of Shh protein, primary screen, biochemical, small-molecule microarray, 635/667 nm fluorescence (AID 1151); details: small-molecule microarray binding, 635 nm fluorescence; higher = more signal;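 further: Shh protein binding to compounds spotted on small-molecule microarray slides; score combines spot fluorescence intensity with signal-to-noise across triplicate slides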

Row | Compound | composite z-score [1] | composite z-score [2] | composite z-score [3] | composite z-score [4] | composite z-score [5] | composite z-score [6] | z-score [7] | composite z-score (Lefty1) | composite z-score [8] | z-score [9] | composite z-score [10] | z-score [11] | z-score [12] | z-score [13] | z-score [14] | composite z-score [15] | composite z-score [16] | composite z-score (Torsin-1A (Homo sapiens) [17]) | composite z-score (Torsin-1A (Homo sapiens) [18]) | composite z-score [19]
1 | CN(C)CCCC[C@@H]1NC(=O)[C@H]2C[C@@H](C(=O)O)[C@@H](c3cccc(OCCO)c3)N2C1=O | 3.17 | -0.209 | 0.239 | 0.564 | 1.4 | 0.977 | 1.29 | 1.45 | 0.734 | -1.9 (inactive) | 0.205 | -0.0686 (inactive) | -0.43 (inactive) | 0.0124 (inactive) | 0.0684 (inactive) | -0.414 | 0.216 | 0.717 | 1.1 | 1.84
2 | CN1C(=O)C2C(C1=O)C1C=C(c3ccc(CO)cc3)C2C(c2cccs2)N1C (stereo not given) | 0.495 | 0.157 | 0.0955 | 0.783 | -0.0613 | -0.25 | -0.0324 | -0.295 | 0.742 | -0.836 (inactive) | -0.192 | -1.04 (inactive) | 2.04 (inactive) | 1.98 (inactive) | -0.999 (inactive) | 1.56 | -0.0523 | 0.233 | 0.221 | 0.237
3 | CC(=O)NCCCC[C@@H]1NC(=O)[C@H]2C[C@@H](C(=O)NCCCCCC[N+](C)(C)C)[C@@H](c3ccc(O)cc3)N2C1=O | 1.54 | 1.08 | 0.26 | -0.0238 | 1.26 | 0.862 | -0.431 | 1.41 | 0.16 | 0.512 (inactive) | -0.127 | -0.385 (inactive) | -1.42 (inactive) | -1.35 (inactive) | -0.665 (inactive) | -0.448 | 0.0857 | 1.4 | 1.75 | 2.1
4 | CN1C=C(C(=O)OCCS(C)(=O)=O)C(C(=O)OCCS(C)(=O)=O)=CC(CCCO)=CC1c1ccc(CN2CCCC2)cc1 (stereo not given) | 1.29 | 1.26 | 0.666 | 0.894 | 1.06 | 0.546 | 3.43 | 1.23 | 0.837 | -2.16 (inactive) | 0.531 | -0.209 (inactive) | 0.356 (inactive) | 5.05 (inactive) | -0.267 (inactive) | 1.24 | 0.253 | 0.244 | 1.19 | 1.06
5 | C=CCC(OC(C)=O)[C@@H]1[C@@H](N(Cc2cc3ccccc3o2)C(=O)c2cccc3ccccc23)c2cc(OCCCO)ccc2N1C(=O)c1ccc2ccccc2c1 (stereo not given in full) | -0.0596 | -0.566 | 0.11 | -0.262 | 0.65 | 0.133 | -0.0697 | 0.203 | -0.0449 | 0.131 (inactive) | 0.316 | -0.928 (inactive) | 0.26 (inactive) | 3.85 (inactive) | 0.0746 (inactive) | 0.0823 | -0.0791 | 0.523 | 0.132 | 0.198
6 | COc1ccc(CCNC(=O)[C@@]2(Sc3ccc(C)cc3)CC(=O)N(Cc3cc(C(F)(F)F)cc(C(F)(F)F)c3)[C@@H]2c2ccc(CO)cc2)cc1 | -0.588 | -1.49 | -0.545 | -1.07 | -1.83 | -2.57 | -0.138 | -1.25 | 0.0191 | -0.877 (inactive) | -0.668 | 0.305 (inactive) | 0.731 (inactive) | 0.495 (inactive) | 0.84 (inactive) | -0.959 | -0.127 | -1.43 | -1.53 | -2.14
7 | COCCOC(=O)N1C(=O)[C@@]2(c3cc(C#CCC(C(=O)OC)C(=O)OC)ccc31)[C@H](C(=O)N1CCc3cc(OC)c(OC)cc3C1)[C@H]1C(=O)O[C@H](c3ccccc3)[C@H](c3ccccc3)N1[C@@H]2c1ccc(O)cc1 | 1.82 | 1.21 | 0.221 | 0.787 | 1.36 | 1.59 | -0.132 | 1.11 | 1.05 | 1.01 (inactive) | 0.44 | -0.607 (inactive) | 0.0314 (inactive) | 0.0653 (inactive) | -0.572 (inactive) | 0.286 | 0.134 | 1.32 | 0.864 | 1.9
8 | CCCCC(=C=CC[C@H](O)c1ccc(OCCO)cc1)C[C@H](O)c1ccccn1 | 1.67 | 1.13 | 0.26 | 0.963 | 1.27 | 1.54 | 1.27 | 0.885 | 0.266 | -2.27 (inactive) | 0.259 | -0.671 (inactive) | 0.229 (inactive) | 5.13 (inactive) | -0.533 (inactive) | -0.319 | 0.0398 | 0.215 | 1.58 | 1.17
9 | COCCOC(=O)N1C(=O)[C@@]2(c3cc(C#CCCO)ccc31)[C@H](C(=O)N1CCN(c3ncccn3)CC1)[C@H]1C(=O)O[C@H](c3ccccc3)[C@H](c3ccccc3)N1[C@@H]2c1ccc(O)cc1 | 2.17 | 1.22 | 1.19 | 0.928 | 0.577 | 0.088 | 1.35 | 0.413 | 0.613 | -0.979 (inactive) | 0.15 | -1.79 (inactive) | -0.798 (inactive) | 0.484 (inactive) | 0.268 (inactive) | -0.269 | -0.291 | -0.144 | 0.522 | 1.11
